# Source: paper PMC5540273 (PLoS ONE, 2017)
# Assays:
# Settings in all cases: concentration: 1 μM, replicates: in singlicate; n = 1
# FAK = system: T1, FAK
# T1 construct: gene PTK2
# FER = system: FER
# FES = system: FES
# FGFR1 = system: FGFR1
# FGFR2 = system: FGFR2
# FGFR3 = system: FGFR3
# FGFR4 = system: FGFR4
# FGR = system: FGR
# FLT1 = system: FLT1
# FLT3-autoinhibited = system: FLT3-autoinhibited
# FLT3 = system: FLT3
# FLT4 = system: FLT4
# FRK = system: FRK
# FYN = system: FYN
# GAK = system: GAK
# GCN2(Kin.Dom.2,S808G) = system: T2, GCN2(Kin.Dom.2,S808G)
# T2 construct: gene EIF2AK4
# GRK1 = system: GRK1
# GRK2 = system: T3, GRK2
# T3 construct: gene ADRBK1
# GRK3 = system: T4, GRK3
# T4 construct: gene ADRBK2
# GRK4 = system: GRK4
# 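Note: KINOMEscan kinase panel screen.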
Compound,%Inh (FAK) [%],%Inh (FER) [%],%Inh (FES) [%],%Inh (FGFR1) [%],%Inh (FGFR2) [%],%Inh (FGFR3) [%],%Inh (FGFR4) [%],%Inh (FGR) [%],%Inh (FLT1) [%],%Inh (FLT3-autoinhibited) [%],%Inh (FLT3) [%],%Inh (FLT4) [%],%Inh (FRK) [%],%Inh (FYN) [%],%Inh (GAK) [%],"%Inh (GCN2(Kin.Dom.2,S808G)) [%]",%Inh (GRK1) [%],%Inh (GRK2) [%],%Inh (GRK3) [%],%Inh (GRK4) [%]
COC(=O)c1c(-c2ccccc2)c2cc(C(=O)O)ccc2c(=O)n1Cc1ccccc1,0,0,0,0,3,0,0,0,7,3,0,0,48,0,0,10,0,0,3,23
CC(C)(C)c1ccc(C(=O)Nc2cn3cc(Cl)ccc3n2)cc1,0,4,0,12,0,0,0,0,43,0,70,0,12,99.3,0,36,10,0,0,0
Cn1ccc2ncnc(Oc3ccc(NC(=O)Nc4ccccc4)cc3)c21,8,16,5,14,0,0,11,0,89,48,97.4,15,11,4,4,11,0,0,11,0
O=C(Nc1ccccc1)Nc1cccc(Oc2ccc3nccn3n2)c1,0,0,0,13,9,0,0,18,96.8,0,4,67,0,0,0,14,0,0,0,23
Cc1cccc(-c2nc(-c3ccc(S(C)(=O)=O)cc3)sc2-c2ccnc(NCCc3ccccc3)c2)c1,0,0,0,5,1,0,0,0,18,0,0,7,66,0,0,16,11,0,6,0
Cc1cc(NCC(c2ccccc2)c2ccccc2)nc(NCc2ccc(C(F)(F)F)cc2)n1 [GW497681],0,0,0,0,0,20,1,20,11,0,0,0,0,0,0,0,0,0,22,0
COc1cc2nccc(Nc3ccc(NC(=O)c4ccc(C)cc4)c(O)c3)c2cc1OC.Cl [GW440132],0,45,5,22,22,2,6,37,30,0,0,0,25,17,11,0,0,0,29,0
